# The entries come from a sample that favours hits as a whole.
# Pf Dd2 inh: Plasmodium falciparum Dd2 growth inhibition; hit rate 4.3% among 120,000; P. falciparum Dd2 growth, SYBR Green, 72 h; Potency, µM (titrated, usually from 28.9 µM), for inactives: at the highest dose activity, negative = inhibition, usual class: inhibitors; active means well fitted inhibition curve with a large enough effect;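 further: plate controls were DMSO vehicle for no effect and reference drug for full effect; nearly all actives have a fitted effect of over 65% in size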
#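 Readout: SYBR Green fluorescence, 485 nm excitation, 535 nm emission, after ~16 h lysis at 37C. Before that, Dd2-infected red cells (2.5% hematocrit) grew 72 h with compound, 29 uM top final concentration.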
# Numbers without * were called inactive; i = inactive; [ ] = dose if it differs, or a comment. Potency means the concentration at half of the fitted maximal effect.
SMILES,Pf Dd2 inh
Cc1ccc(NC(=O)Cn2c(-c3cccc(Cl)c3)nc(C)c(CCO)c2=O)cc1,-12%
CCn1c(CN2CCC(C)CC2)nc2cc(NC(=O)c3cccc([N+](=O)[O-])c3)ccc21,6.3µM*
Cc1cc(C(=O)NCC2(COc3ccccc3)C[C@@H](O)[C@@H](O)C2)no1 (stereo partly drawn),i
Cc1cc(C(=O)N2CCCC(Cc3noc(-c4ccccn4)n3)C2)nn1C (stereo not drawn),i
Cc1cn2c(=O)cc(COC(=O)c3cccc(NC(=O)C(C)Oc4ccccc4)c3)nc2s1 (stereo not drawn),i
COc1ccc(N=C2S[C@H]3[C@H]([C@@H](O)[C@H](O)C[C@@H]3C(N)=O)N2Cc2cccs2)cc1,-16%[44.1 µM]
CC(C)Nc1cc(CC2CC(=O)N(c3ccccc3)C2)ncn1 (stereo not drawn),-12%
COc1cc(=O)n2c(c1C(=O)Nc1cc(F)ccc1Cl)CCCC2,60%
CN1C(=O)C2(CCN(C(=O)CCC3CCCC3)CC2)c2ccccc21,5.6µM*
CCc1ccccc1NC(=O)C1CCCN(S(=O)(=O)c2cccc3nsnc23)C1 (stereo not drawn),-24%
O=C1CCN(S(=O)(=O)c2ccccc2)CCCN(Cc2ccc3cc[nH]c3c2)CCN1,5µM*
NC(=O)[C@@H]1CN(C(=O)Cc2ccc(F)cc2)C[C@H]1COc1ccccc1,-1%
COC(=O)N1CCC2(C1)OC(=O)Nc1ccccc12 (stereo not drawn),1%[44.1 µM]
O=C(C1CCC(CNS(=O)(=O)c2ccc(Br)s2)CC1)N1CCN(c2ccccc2)CC1 (stereo not drawn),-6%
CC(C)CN1C(=O)c2ccccc2C(C(=O)Nc2ccccn2)C12CCCC2 (stereo not drawn),14µM*
O=C(Cc1ccccc1Cl)N1CC(c2nnc(-c3ccncc3)o2)C2(CCOCC2)C1 (stereo not drawn),10%
Cc1noc(-c2cn(C3CCCN(C(=O)c4cccc5[nH]ccc45)C3)nn2)n1 (stereo not drawn),54%
CCc1ccc(NC(=O)CC2C(=O)N(c3ccc(C)cc3)C(=O)N2CCc2ccncc2)cc1 (stereo not drawn),6.3µM*
CCOC(=O)c1ccc(N2C(=O)c3[nH]nc(-c4ccc(OC)cc4)c3C2c2ccc(C)cc2)cc1 (stereo not drawn),8.9µM*
CCCn1c2ccccc2c2cnn(CC(=O)NCCc3ccc(OCC)cc3)c(=O)c21,40%
Cc1nn(-c2ccc(F)cc2)c(Oc2ccc(F)cc2F)c1CCC(=O)N(C)C(C)C,-11%
COCCN1CCCCCC(O)c2cc(C(=O)Nc3ccc(C)cc3)ccc21 (stereo not drawn),i
Cc1nn(C)c(C)c1CCNC(=O)CN1CC2CC(C1)[C@H]1CCCC(=O)N1C2 (stereo partly drawn),-4%
NC(=O)[C@H]1CCCN1Cc1cnc(N2CCCCC2)nc1,-7%
CC(C)NC(=O)N1Cc2ccccc2OC2(CCN(C(=O)c3cccc4[nH]ccc34)CC2)C1,11µM*
SMILES,Pf Dd2 inh
Cc1ccc(C(=O)N(Cc2ccco2)Cc2sccc2C)cc1,-6%
CCCCCOc1ccccc1Cn1c(=O)oc2ccc(C)cc21,3%
COc1ccc(NC(=O)C2CCN(C3=NS(=O)(=O)C(c4ccc(C)c(C)c4)=C3C)CC2)c(OC)c1,1%
COc1cccc(NC(=O)CN2CCCN(S(=O)(=O)c3ccc(Br)cc3)CC2)c1,38%
COc1ccc(Cl)cc1-c1ccc2c(c1)C(=O)N1CCN(C(=O)C3CCCCC3)C[C@@H]1C(=O)N2,i
O=C(CN1CCOCC1)N1C[C@@H](COCC2CC2)[C@H](c2ccncc2)C1,9%
CCCN(CCC)CCNC(=O)CN1C(=O)COc2ccc(S(=O)(=O)N3CCC(C)CC3)cc21,4.5µM*
CC(C)CNC(=O)Cc1c[nH]c2ncc(-c3cnn(C)c3)cc12,i
C[S+](=O)([O-])c1ccc(-c2nccc3c(=O)cc(-c4ccncc4)oc23)cc1,i
Cc1ccc(-c2ccc3nnc(CNC(=O)COc4cccc(C)c4)n3n2)cc1,7%
Cc1ccc(C(=O)N2CCCN(S(C)(=O)=O)c3ccccc32)s1,i
COc1ccc(CC(=O)NCCc2csc(-c3ccc(Cl)cc3)n2)cc1,-13%
O=C(N[C@@H]1CN(Cc2ccccn2)CCC[C@H]1O)c1ccc(OCc2ccccc2)cc1,2.5µM*
COCCN1C(=O)c2[nH]nc(-c3cc(C)ccc3O)c2C1c1ccc(C(C)C)cc1 (stereo not drawn),8.9µM*
COc1cccc(CN2CCCC(Nc3cc(N)ncn3)C2)c1 (stereo not drawn),-19%
Cc1ccccc1C(=O)N1CCC2(CC1)CCN(CCc1ccccc1)c1ccccc1O2,i
Cc1cccc(NC(=O)CSc2nc3ccc(NC(=O)CCc4ccccc4)cc3s2)c1,11%
Fc1ccccc1N1CCN(c2ncc3c(n2)CCN(Cc2ccc(Br)s2)C3)CC1,-9%
COc1ccc(C)cc1NC(=O)Cn1c(=O)nc(-c2ccccc2F)c2cc(Cl)ccc21,14%
COc1cc(NC(=O)c2ccc3oc(=O)c(S(=O)(=O)c4ccccc4)cc3c2)cc(OC)c1,21%
COc1ccc(C(=O)N2CCOC(CCCC(C)C)C2)cc1OC (stereo not drawn),-4%
Cc1c(Cl)cccc1-n1ncc(C(=O)N2CCOCC2)c1C1CCN(C(=O)OC(C)(C)C)CC1,-6%
COC[C@@H]1CN(C(=O)c2c(F)cccc2Cl)C[C@H]1C(N)=O,-5%
Cc1nnc(SCC(=O)Nc2ccc(N(C)C)cc2)[nH]c1=O,11µM*
CC(C)(C)C(=O)N1CCC2(CC1)CCN(Cc1cccs1)c1ccccc1O2,10µM*
SMILES,Pf Dd2 inh
O=C(NC1CCc2nn(CC3CC3)c(=O)n2CC1)c1ccc(Cn2cncn2)o1 (stereo not drawn),7%
COc1ccc(C(=O)N[C@H]2CC[C@]3(C)CCC([C@H](C)C(=O)NC4CCCCC4)[C@H](O)[C@H]3[C@@H]2C)cc1 (stereo partly drawn),i
CCOc1cccc(CN2CCC3(CCNCC3)C2)c1O,0%
CC(C)c1ccc(NC(=O)C2CCN(C(=O)c3ccc(F)cc3)CC2)cc1,19%
Cc1ccc(NC(=O)Nc2ccc(C)n(CC(=O)Nc3ccc(C)cc3C)c2=O)cc1,-20%
Cn1cc(C(=O)NCC2CN(C(=O)c3ccccc3)CC23CN(c2ccccc2)C3)cn1 (stereo not drawn),i
COC(=O)CNC(=O)c1cc(-c2cnccc2Cl)c2cccn2n1,1%
COc1ccc(C2Cn3cnc(C(=O)N4CCC(C(=O)Nc5ccc(F)cc5)CC4)c3CO2)cc1 (stereo not drawn),-2%
CN(Cc1cnccn1)C(=O)CC(c1ccccc1)c1ccccc1Cl (stereo not drawn),-10%
CCOCCc1nnc(NC(=O)C(=O)c2cc(C)n(-c3ccc(Cl)cc3)c2C)s1,106%
O=[S+]1([O-])NC2(CCN(Cc3ccc(C(F)(F)F)cc3)CC2)CNc2ccccc21,11µM*
CCc1ccc(NC(=O)C2CCC(CNS(=O)(=O)c3ccc4c(c3)CC(C)N4C(C)=O)CC2)cc1 (stereo not drawn),10µM*
COc1ccc2c(c1)OCC(CNC(=O)c1ccc(-c3nnn(C)n3)cc1)C2 (stereo not drawn),2%
CN1c2cccnc2CN(Cc2ccco2)CC[C@H]1CO,-15%[44.1 µM]
Cc1cc(C)c(S(=O)(=O)N2CCC(C)(c3noc(C)n3)CC2)c(C)c1,-8%
Cc1ccc(CSc2nnc(-n3c(=O)c(C#N)cc4c(=O)n5cccc(C)c5nc43)s2)cc1,33%
Cc1ccc(S(=O)(=O)NCCc2csc3nc(-c4ccccc4F)nn23)cc1C,i

# Screens: PubChem BioAssay, National Center for Advancing Translational Sciences (NCATS)
